Data: PubChem BioAssay AID1159580 (chemical genetic matrix, 2015)
Values joined by “and” are separate entries in the source; they are usually repeats but may differ in a detail not shown here. Equal values may be shown once. About 2,000 (36%) of roughly 5,500 compounds were called active. Another 18% or so got no clear call; they are omitted. No stated cut-off is given here; in the data, active means normalized growth mostly below about 0.91 (no sharp cut-off); inconclusive means no clear call, values can overlap the other calls; inactive means mostly above about 0.92. The list shows a part of the results.

Experiment: chemical genetic growth profiling, strain panel (AID 1159580);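 further: tested at 20 µM; growth read once vehicle control cultures reached saturation at 30 °C; 1 = growth at the plate median or of vehicle wells; lower values mean less growth of the strain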
Details: growth OD
[1] = S. cerevisiae deletion strains, locus YDL101C, strain DUN1, hits give low values
[2] = S. cerevisiae deletion strains, locus YGR052W, strain FMP48, hits give low values
[3] = S. cerevisiae deletion strains, locus YHR030C, strain SLT2, hits give low values
[4] = S. cerevisiae deletion strains, locus YHR079C, strain IRE1, hits give low values
[5] = S. cerevisiae deletion strains, locus YHR082C, strain KSP1, hits give low values
[6] = S. cerevisiae deletion strains, locus YJL095W, strain BCK1, hits give low values
[7] = S. cerevisiae deletion strains, locus YJR066W, strain TOR1, hits give low values
[8] = S. cerevisiae deletion strains, locus YKL203C, strain TOR2, hits give low values
[9] = S. cerevisiae deletion strains, locus YLR113W, strain HOG1, hits give low values
[10] = S. cerevisiae deletion strains, locus YNL183C, strain NPR1, hits give low values
[11] = S. cerevisiae deletion strains, locus YNL207W, strain RIO2, hits give low values
[12] = S. cerevisiae deletion strains, locus YOR119C, strain RIO1, hits give low values
[13] = S. cerevisiae deletion strains, locus YOR231W, strain MKK1, hits give low values
[14] = S. cerevisiae deletion strains, locus YPL256C, strain CLN2, hits give low values
[15] = S. cerevisiae deletion strains, locus YAL013W, strain DEP1, hits give low values
[16] = S. cerevisiae deletion strains, locus YBR229C, strain ROT2, hits give low values
[17] = S. cerevisiae deletion strains, locus YCL061C, strain MRC1, hits give low values
[18] = S. cerevisiae deletion strains, locus YDR150W, strain NUM1, hits give low values
[19] = S. cerevisiae deletion strains, locus YEL061C, strain CIN8, hits give low values
[20] = S. cerevisiae deletion strains, locus YGR078C, strain PAC10, hits give low values
[21] = S. cerevisiae deletion strains, locus YHR087W, strain rtc3, hits give low values
[22] = S. cerevisiae deletion strains, locus YJR043C, strain POL32, hits give low values
[23] = S. cerevisiae deletion strains, locus YJR075W, strain HOC1, hits give low values
[24] = S. cerevisiae deletion strains, locus YLR039C, strain RIC1, hits give low values
[25] = S. cerevisiae deletion strains, locus YLR058C, strain SHM2 (second series), hits give low values
[26] = S. cerevisiae deletion strains, locus YLR085C, strain ARP6, hits give low values
[27] = S. cerevisiae deletion strains, locus YLR262C, strain YPT6, hits give low values
[28] = S. cerevisiae deletion strains, locus YML094W, strain GIM5, hits give low values
[29] = S. cerevisiae deletion strains, locus YMR219W, strain ESC1, hits give low values
[30] = S. cerevisiae deletion strains, locus YMR263W, strain SAP30, hits give low values
[31] = S. cerevisiae deletion strains, locus YNL153C, strain GIM3, hits give low values
[32] = S. cerevisiae deletion strains, locus YNL298W, strain CLA4 (second series), hits give low values
[33] = S. cerevisiae deletion strains, locus YNL322C, strain KRE1, hits give low values
[34] = S. cerevisiae deletion strains, locus YNR030W, strain Alg12, hits give low values
[35] = S. cerevisiae deletion strains, locus YOL006C, strain TOP1, hits give low values
[36] = S. cerevisiae deletion strains, locus YPL055C, strain LGE1, hits give low values
[37] = S. cerevisiae deletion strains, locus YPL241C, strain CIN2, hits give low values
[38] = S. cerevisiae deletion strains, locus YPR135W, strain CTF4, hits give low values
[39] = S. cerevisiae deletion strains, locus YNL128W, strain TEP1, hits give low values

Measured: normalized growth

O=S(=O)(NC(=S)Nc1ccc(Cl)c(Cl)c1)c1ccccc1
inactive: S. cerevisiae deletion strains, locus YAR019C, strain CDC15, hits give low values 1.01 | S. cerevisiae deletion strains, locus YBL105C, strain PKC1, hits give low values 1.01 | S. cerevisiae deletion strains, locus YBR135W, strain CKS1, hits give low values 0.997 | S. cerevisiae deletion strains, locus YBR136W, strain MEC1, hits give low values 1 | S. cerevisiae deletion strains, locus YBR160W, strain CDC28, hits give low values 1 | S. cerevisiae deletion strains, locus YDL017W, strain CDC7, hits give low values 1.01 | S. cerevisiae deletion strains, locus YDL028C, strain MPS1, hits give low values 1 | [1] 1.01 | S. cerevisiae deletion strains, locus YDL108W, strain KIN28, hits give low values 1 | S. cerevisiae deletion strains, locus YDL132W, strain cdc53, hits give low values 0.993 | S. cerevisiae deletion strains, locus YDL214C, strain PRR2, hits give low values 1.02 | S. cerevisiae deletion strains, locus YDR052C, strain DBF4, hits give low values 1.01 | S. cerevisiae deletion strains, locus YDR054C, strain cdc34, hits give low values 1.01 | S. cerevisiae deletion strains, locus YDR226W, strain ADK1, hits give low values 0.991 | S. cerevisiae deletion strains, locus YDR477W, strain SNF1, hits give low values 1.02 | S. cerevisiae deletion strains, locus YER123W, strain YCK3, hits give low values 1 | S. cerevisiae deletion strains, locus YER133W, strain GLC7, hits give low values 1.01 | S. cerevisiae deletion strains, locus YFL009W, strain cdc4, hits give low values 1.01 | S. cerevisiae deletion strains, locus YFL029C, strain CAK1, hits give low values 1 | S. cerevisiae deletion strains, locus YFR003C, strain YPI1, hits give low values 1 | S. cerevisiae deletion strains, locus YFR019W, strain FAB1, hits give low values 1 | S. cerevisiae deletion strains, locus YFR028C, strain CDC14, hits give low values 1 | S. cerevisiae deletion strains, locus YGR040W, strain KSS1, hits give low values 1.01 | [2] 1.12 | S. cerevisiae deletion strains, locus YGR092W, strain DBF2, hits give low values 0.988 | [3] 1.1 | [4] 1 | [5] 1.09 | S. cerevisiae deletion strains, locus YHR205W, strain SCH9, hits give low values 0.995 | S. cerevisiae deletion strains, locus YIL147C, strain SLN1, hits give low values 1 | [6] 1.05 | S. cerevisiae deletion strains, locus YJL128C, strain PBS2, hits give low values 0.995 | S. cerevisiae deletion strains, locus YJL157C, strain FAR1, hits give low values 1.01 | S. cerevisiae deletion strains, locus YJR016C, strain ILV3, hits give low values 0.995 | S. cerevisiae deletion strains, locus YJR066W, strain TOR1 (second series), hits give low values 0.992 | [7] 1.13 | S. cerevisiae deletion strains, locus YKL048C, strain ELM1, hits give low values 1.02 | S. cerevisiae deletion strains, locus YKL067W, strain YNK1, hits give low values 0.995 | S. cerevisiae deletion strains, locus YKL101W, strain HSL1, hits give low values 1 | S. cerevisiae deletion strains, locus YKL193C, strain SDS22, hits give low values 1 | [8] 1.07 | [9] 1.03 | S. cerevisiae deletion strains, locus YLR133W, strain CKI1, hits give low values 1.01 | S. cerevisiae deletion strains, locus YLR403W, strain SFP1, hits give low values 1.02 | S. cerevisiae deletion strains, locus YML070W, strain DAK1, hits give low values 0.999 | S. cerevisiae deletion strains, locus YMR001C, strain CDC5, hits give low values 1 | S. cerevisiae deletion strains, locus YMR205C, strain PFK2 (second series), hits give low values 1 | S. cerevisiae deletion strains, locus YMR277W, strain FCP1, hits give low values 1 | S. cerevisiae deletion strains, locus YNL006W, strain LST8, hits give low values 0.984 | S. cerevisiae deletion strains, locus YNL020C, strain ARK1, hits give low values 1 | S. cerevisiae deletion strains, locus YNL161W, strain CBK1, hits give low values 0.996 | [10] 0.986 | [11] 1.01 | S. cerevisiae deletion strains, locus YNL222W, strain SSU72, hits give low values 0.995 | S. cerevisiae deletion strains, locus YNL307C, strain MCK1 (second series), hits give low values 0.987 | S. cerevisiae deletion strains, locus YOL078W, strain AVO1, hits give low values 1 | S. cerevisiae deletion strains, locus YOL136C, strain PFK27, hits give low values 1 | S. cerevisiae deletion strains, locus YOR061W, strain CKA2, hits give low values 1.02 | [12] 1.13 | [13] 1.02 | S. cerevisiae deletion strains, locus YOR329C, strain SCD5, hits give low values 1.01 | S. cerevisiae deletion strains, locus YPL031C, strain PHO85, hits give low values 1.02 | S. cerevisiae deletion strains, locus YPL153C, strain RAD53, hits give low values 1 | S. cerevisiae deletion strains, locus YPL204W, strain HRR25, hits give low values 0.999 | S. cerevisiae deletion strains, locus YPL209C, strain IPL1, hits give low values 0.996 | [14] 1.01 | S. cerevisiae deletion strains, locus YPR025C, strain CCL1, hits give low values 0.998 | S. cerevisiae deletion strains, locus YPR106W, strain ISR1, hits give low values 1.01 | S. cerevisiae deletion strains, locus YPR111W, strain DBF20, hits give low values 0.994 | S. cerevisiae deletion strains, strain NNK1, hits give low values 1 | S. cerevisiae deletion strains, strain TSCII, hits give low values 0.999

S=C(NCc1ccccc1)Nc1ccc(Cl)c(Cl)c1
active: [15] 0.884 | [17] 0.866 | [19] 0.835 | [20] 0.9 | [3] 0.382 and 0.745 | [4] 0.861 | S. cerevisiae deletion strains, locus YJL187C, strain SWE1, hits give low values 0.891 | S. cerevisiae deletion strains, locus YKL190W, strain CNB1, hits give low values 0.68 | [8] 0.803 | [24] 0.482 | [26] 0.332 | [27] 0.701 | [28] 0.677 | [30] 0.846 | [31] 0.907 | [32] 0.548 | [34] 0.701 | [35] 0.251 | [36] 0.689 | [37] 0.691 | [38] 0.471 | S. cerevisiae strains, strain wild type, hits give low values 0.828
inactive: [16] 0.948 | [1] 0.935 | [18] 0.917 | [2] 0.878 | [5] 0.839 | [21] 0.964 | [6] 0.841 | [22] 0.978 | [7] 0.845 | [23] 0.897 | S. cerevisiae deletion strains, locus YKL171W, strain NNK1, hits give low values 0.807 | [25] 0.938 | [9] 1.06 | [29] 0.962 | [10] 0.846 | [11] 0.829 | [33] 0.977 | [12] 0.77 | [13] 0.862 | [14] 0.916

S=C(NCc1cccnc1)Nc1ccccc1Cl
inactive: [15] 0.987 | [16] 1 | [17] 0.988 | [1] 0.989 | [18] 0.953 | [19] 0.975 | [20] 0.989 | S. cerevisiae deletion strains, locus YGR229C, strain SMI1, hits give low values 0.991 | [21] 1.01 | [22] 0.984 | [23] 1.02 | [24] 0.939 | [25] 0.987 | [27] 0.982 | [28] 0.953 | [29] 0.992 | [30] 0.968 | [39] 0.994 | [31] 0.98 | [32] 0.959 | [33] 1 | [34] 0.987 | [35] 1 | [36] 0.961 | [37] 0.97 | [38] 0.745
active: [3] 0.538 | [26] 0.584

COc1ccc(C(=O)NCc2cccnc2)cc1C(=O)NCc1cccnc1
inactive: S. cerevisiae deletion strains, locus YAL040C, strain CLN3, hits give low values 0.994 | S. cerevisiae deletion strains, locus YCL061C, strain MRC1 (second series), hits give low values 1.01 | [18] 1 | S. cerevisiae deletion strains, locus YDR363W, strain ESC2, hits give low values 1 | S. cerevisiae deletion strains, locus YER002W, strain NOP16, hits give low values 0.997 | [23] 1.02 | S. cerevisiae deletion strains, locus YMR307W, strain GAS1, hits give low values 1.01 | [39] 1.01 | [31] 1.02 | S. cerevisiae deletion strains, locus YNL175C, strain NOP13, hits give low values 1.02 | S. cerevisiae deletion strains, locus YNL197C, strain WHI3, hits give low values 1.04 | S. cerevisiae deletion strains, locus YNL224C, strain SQS1, hits give low values 1 | S. cerevisiae deletion strains, locus YOR083W, strain WHI5 (second series), hits give low values 1.02

O=P(O)(O)C(O)(Cc1cccnc1)P(=O)(O)O
inactive: [3] 0.969 | [4] 0.963 | [6] 0.969 | [7] 0.936 | [9] 0.919 | [10] 0.897 | [13] 0.966 | [14] 0.933
